# Test results taken from PubChem BioAssay AID1159580 (chemical genetic matrix, 2015).
# Hit rate of the full screen: of about 5,500 compounds, about 2,000 (36%) were called active. Inconclusive results (about 18%) are left out. Some of the results follow. A number with no mark means an inactive call. Rule as the data show it: active = normalized growth mostly below about 0.91 (no sharp cut-off); inconclusive = no clear call, values can overlap the other calls; inactive = mostly above about 0.92.
# Assay: chemical genetic growth profiling, strain panel (AID 1159580);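 also: tested at 20 µM; growth read once vehicle control cultures reached saturation at 30 °C; 1 = growth at the plate median or of vehicle wells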
# Conditions: S. cerevisiae deletion strains, growth OD
# [1] = locus YHR030C, strain SLT2, stronger effect = lower value
# [2] = locus YHR079C, strain IRE1, stronger effect = lower value
# [3] = locus YJL095W, strain BCK1, stronger effect = lower value
# [4] = locus YJR066W, strain TOR1, stronger effect = lower value
# [5] = locus YLR113W, strain HOG1, stronger effect = lower value
# [6] = locus YNL183C, strain NPR1, stronger effect = lower value
# [7] = locus YOR231W, strain MKK1, stronger effect = lower value
# [8] = locus YPL256C, strain CLN2, stronger effect = lower value
# [9] = locus YAL013W, strain DEP1, stronger effect = lower value
# [10] = locus YMR263W, strain SAP30, stronger effect = lower value
# [11] = locus YNL153C, strain GIM3, stronger effect = lower value
# [12] = locus YNL322C, strain KRE1, stronger effect = lower value
# [13] = locus YPL055C, strain LGE1, stronger effect = lower value
# [14] = locus YPL241C, strain CIN2, stronger effect = lower value
# [15] = locus YCL061C, strain MRC1, stronger effect = lower value
smiles,measurement,setting,value
C[N+](C)(C)C[C@H](O)CC(=O)[O-],normalized growth,[1],0.972
same,normalized growth,[2],0.984
same,normalized growth,[3],1.02
same,normalized growth,[4],0.923
same,normalized growth,[5],1.01
same,normalized growth,[6],0.923
same,normalized growth,[7],0.962
same,normalized growth,[8],0.961
NCCc1ccc(S(=O)(=O)F)cc1,normalized growth,[9],1
same,normalized growth,"locus YAL040C, strain CLN3, stronger effect = lower value",1.01
same,normalized growth,"locus YER002W, strain NOP16, stronger effect = lower value",1.02
same,normalized growth,[10],1
same,normalized growth,[11],1.03
same,normalized growth,"locus YNL175C, strain NOP13, stronger effect = lower value",1
same,normalized growth,"locus YNL197C, strain WHI3, stronger effect = lower value",1.04
same,normalized growth,"locus YNL224C, strain SQS1, stronger effect = lower value",1
same,normalized growth,[12],1.01
same,normalized growth,"locus YOR083W, strain WHI5 (second series), stronger effect = lower value",0.997
same,normalized growth,[13],1.02
same,normalized growth,[14],1.01
CCCCCCCCCCCCCCCCC(C(=O)O)C(O)(CC(=O)O)C(=O)O (centres undefined),normalized growth,[1],0.501 (active)
same,normalized growth,[2],0.804 (active)
same,normalized growth,[3],0.581 (active)
same,normalized growth,[4],0.566 (active)
same,normalized growth,[5],0.48 (active)
same,normalized growth,[6],0.648 (active)
same,normalized growth,[7],0.836 (active)
same,normalized growth,[8],0.863
CCCC(CC(=O)O)(C(=O)O)c1ccccc1 (centres undefined),normalized growth,[9],1.01
same,normalized growth,"locus YBR229C, strain ROT2, stronger effect = lower value",1
same,normalized growth,[15],1.01
same,normalized growth,"locus YDL101C, strain DUN1, stronger effect = lower value",1.01
same,normalized growth,"locus YDR150W, strain NUM1, stronger effect = lower value",1
same,normalized growth,"locus YEL061C, strain CIN8, stronger effect = lower value",1.01
same,normalized growth,"locus YGR078C, strain PAC10, stronger effect = lower value",1
same,normalized growth,"locus YGR229C, strain SMI1, stronger effect = lower value",1.01
same,normalized growth,[1],1.12
same,normalized growth,"locus YHR087W, strain rtc3, stronger effect = lower value",1
same,normalized growth,"locus YJR043C, strain POL32, stronger effect = lower value",1.01
same,normalized growth,"locus YJR075W, strain HOC1, stronger effect = lower value",1
same,normalized growth,"locus YLR039C, strain RIC1, stronger effect = lower value",1.03
same,normalized growth,"locus YLR058C, strain SHM2 (second series), stronger effect = lower value",1.01
same,normalized growth,"locus YLR085C, strain ARP6, stronger effect = lower value",1.05
same,normalized growth,"locus YLR262C, strain YPT6, stronger effect = lower value",1.02
same,normalized growth,"locus YML094W, strain GIM5, stronger effect = lower value",1.02
same,normalized growth,"locus YMR219W, strain ESC1, stronger effect = lower value",1.01
same,normalized growth,[10],1
same,normalized growth,[11],1
same,normalized growth,"locus YNL298W, strain CLA4 (second series), stronger effect = lower value",1.03
same,normalized growth,[12],0.998
same,normalized growth,"locus YNR030W, strain Alg12, stronger effect = lower value",1.01
same,normalized growth,[13],1.06
same,normalized growth,[14],1.02
same,normalized growth,"locus YPR135W, strain CTF4, stronger effect = lower value",1.06
CCCCCCCCCCCCCCC(C(=O)O)C(O)(CC(=O)OC)C(=O)O (centres undefined),normalized growth,"locus YAL021C, strain ccr4, stronger effect = lower value",1.04
same,normalized growth,"locus YAL026C, strain drs2, stronger effect = lower value",0.997
same,normalized growth,"locus YAL030W, strain snc1, stronger effect = lower value",1
same,normalized growth,"locus YBL061C, strain skt5, stronger effect = lower value",0.97
same,normalized growth,"locus YBR009C, strain hhf1, stronger effect = lower value",0.955
same,normalized growth,"locus YBR023C, strain chs3, stronger effect = lower value",0.967
same,normalized growth,"locus YBR171W, strain sec66, stronger effect = lower value",0.999
same,normalized growth,"locus YBR231C, strain swc5, stronger effect = lower value",0.986
same,normalized growth,"locus YBR279W, strain paf1, stronger effect = lower value",0.988
same,normalized growth,"locus YCL011C, strain gbp2, stronger effect = lower value",1
same,normalized growth,"locus YCL016C, strain dcc1, stronger effect = lower value",1.01
same,normalized growth,[15],0.986
same,normalized growth,"locus YCL069W, strain vba3, stronger effect = lower value",1.02
same,normalized growth,"locus YCR088W, strain abp1, stronger effect = lower value",1.02
same,normalized growth,"locus YDL005C, strain med2, stronger effect = lower value",0.987
same,normalized growth,"locus YDL040C, strain nat1, stronger effect = lower value",0.985
same,normalized growth,"locus YDR001C, strain nth1, stronger effect = lower value",1.02
same,normalized growth,"locus YDR069C, strain doa4, stronger effect = lower value",1.07
same,normalized growth,"locus YDR137W, strain rgp1, stronger effect = lower value",0.999
same,normalized growth,"locus YDR159W, strain sac3, stronger effect = lower value",0.996
same,normalized growth,"locus YDR195W, strain ref2",1.03
same,normalized growth,"locus YDR297W, strain sur2, stronger effect = lower value",0.994
same,normalized growth,"locus YDR334W, strain swr1, stronger effect = lower value",1.01
same,normalized growth,"locus YDR335W, strain msn5, stronger effect = lower value",0.977
same,normalized growth,"locus YDR392W, strain spt3, stronger effect = lower value",0.857
same,normalized growth,"locus YEL003W, strain gim4, stronger effect = lower value",0.98
same,normalized growth,"locus YEL037C, strain rad23, stronger effect = lower value",1
same,normalized growth,"locus YEL061C, strain CIN8 (second series), stronger effect = lower value",1.01
same,normalized growth,"locus YER015W, strain faa2, stronger effect = lower value",1
same,normalized growth,"locus YER016W, strain bim1, stronger effect = lower value",1
same,normalized growth,"locus YER111C, strain swi4, stronger effect = lower value",0.964
same,normalized growth,"locus YER155C, strain BEM2 (second series), stronger effect = lower value",0.981
same,normalized growth,"locus YFR010W, strain ubp6, stronger effect = lower value",1.08
same,normalized growth,"locus YGL167C, strain pmr1, stronger effect = lower value",0.981
same,normalized growth,"locus YGL173C, strain kem1, stronger effect = lower value",0.958
same,normalized growth,"locus YGL227W, strain vid30, stronger effect = lower value",1
same,normalized growth,"locus YGL240W, strain doc1, stronger effect = lower value",0.987
same,normalized growth,"locus YGL253W, strain hxk2, stronger effect = lower value",0.966
same,normalized growth,"locus YHR013C, strain ard1, stronger effect = lower value",1.62 [resistant] (active)
same,normalized growth,"locus YHR027C, strain rpn1, stronger effect = lower value",0.994
same,normalized growth,[1],0.973
same,normalized growth,[2],1
same,normalized growth,"locus YHR142W, strain chs7, stronger effect = lower value",0.927
same,normalized growth,"locus YJL092W, strain hpr5, stronger effect = lower value",1.01
same,normalized growth,"locus YJL095W, strain BCK1 (second series), stronger effect = lower value",1
same,normalized growth,[3],0.952
same,normalized growth,"locus YJL115W, strain asf1, stronger effect = lower value",0.976
same,normalized growth,"locus YJL129C, strain trk1, stronger effect = lower value",0.869 (active)
same,normalized growth,"locus YJL154C, strain vps35, stronger effect = lower value",1.01
same,normalized growth,"locus YJL164C, strain tpk1, stronger effect = lower value",0.979
same,normalized growth,"locus YJL166W, strain qcr8, stronger effect = lower value",0.976
same,normalized growth,"locus YJL187C, strain SWE1, stronger effect = lower value",0.995
same,normalized growth,[4],0.898
same,normalized growth,"locus YKL160W, strain elf1, stronger effect = lower value",0.99
same,normalized growth,"locus YKR026C, strain gcn3, stronger effect = lower value",0.999
same,normalized growth,"locus YKR091W, strain srl3, stronger effect = lower value",1.01
same,normalized growth,"locus YLL001W, strain dnm1, stronger effect = lower value",0.992
same,normalized growth,"locus YLL026W, stronger effect = lower value",0.997
same,normalized growth,"locus YLL041C, strain sdh2, stronger effect = lower value",1.01
same,normalized growth,"locus YLR027C, strain aat2, stronger effect = lower value",0.969
same,normalized growth,[5],1.02
same,normalized growth,"locus YLR221C, strain rsa3, stronger effect = lower value",0.947
same,normalized growth,"locus YLR258W, strain gsy2, stronger effect = lower value",1
same,normalized growth,"locus YLR262C, strain YPT6 (second series), stronger effect = lower value",0.986
same,normalized growth,"locus YLR320W, strain mms22, stronger effect = lower value",0.996
same,normalized growth,"locus YLR342W, strain FKS1, stronger effect = lower value",1
same,normalized growth,"locus YLR357W, strain rsc2, stronger effect = lower value",0.926
same,normalized growth,"locus YLR370C, strain arc18, stronger effect = lower value",1.01
same,normalized growth,"locus YLR384C, strain iki3, stronger effect = lower value",1
same,normalized growth,"locus YML120C, strain ndi1, stronger effect = lower value",1.02
same,normalized growth,"locus YMR058W, strain fet3, stronger effect = lower value",0.9 (active)
same,normalized growth,"locus YMR125W, strain sto1, stronger effect = lower value",1.01
same,normalized growth,"locus YMR129W, stronger effect = lower value",1.01
same,normalized growth,"locus YMR205C, strain PFK2, stronger effect = lower value",1.04
same,normalized growth,"locus YMR231W, strain pep5, stronger effect = lower value",0.941
same,normalized growth,"locus YNL071W, strain lat1, stronger effect = lower value",1.02
same,normalized growth,[6],0.871
same,normalized growth,"locus YNL209W, strain ssb2, stronger effect = lower value",1.01
same,normalized growth,"locus YNL248C, strain rpa49, stronger effect = lower value",0.996
same,normalized growth,"locus YNL322C, strain KRE1 (second series), stronger effect = lower value",1.02
same,normalized growth,"locus YNR049C, strain mso1, stronger effect = lower value",0.999
same,normalized growth,"locus YOR001W, strain rrp6, stronger effect = lower value",0.981
same,normalized growth,"locus YOR070C, strain gyp1, stronger effect = lower value",0.985
same,normalized growth,"locus YOR080W, strain dia2, stronger effect = lower value",0.994
same,normalized growth,"locus YOR083W, strain WHI5, stronger effect = lower value",0.967
same,normalized growth,"locus YOR106W, strain vam3, stronger effect = lower value",0.982
same,normalized growth,[7],1.02
same,normalized growth,"locus YOR265W, strain rbl2, stronger effect = lower value",1
same,normalized growth,"locus YOR270C, strain vph1, stronger effect = lower value",1.45 [resistant] (active)
same,normalized growth,"locus YOR290C, strain snf2, stronger effect = lower value",1.04
same,normalized growth,"locus YPL051W, strain arl3, stronger effect = lower value",0.95
same,normalized growth,"locus YPL078C, strain atp4, stronger effect = lower value",0.996
same,normalized growth,"locus YPL106C, strain sse1, stronger effect = lower value",0.976
same,normalized growth,"locus YPL240C, strain hsp82, stronger effect = lower value",1
same,normalized growth,[8],0.999
